PubChem BioAssay (Tox21)
Calls of active or inactive are those of the source. Unless noted, the call rests on the fitted dose curve; in most records, active means well fitted curve in the direction sought with a large enough effect in the repeat runs; inconclusive means weak or mixed curves; inactive means no such curve, though single readings can be large; an effect the other way counts as inactive or inconclusive.

Assays:
[1] = qHTS assay to identify small molecule antagonists of the thyroid receptor (TR) signaling pathway (AID 743065); further: nearly all actives have a fitted effect of over 55% in size; further: potency means the concentration at half of the fitted maximal effect
Outline: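 Antagonism measured as loss of luciferase signal in GH3 cells stably carrying a TRE-luciferase reporter, co-treated with compound and T3 (1 nM final) for 23.5 h at 37 C. Viability was read in the same well by CellTiter-Fluor.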

[2] = tested on: thyroid hormone receptor (rat, GH3 cells); assay: qHTS assay to identify small molecule agonists of the thyroid receptor (TR) signaling pathway (AID 743066; calls by dose curve)
[3] = qHTS assay to identify small molecule antagonists of the estrogen receptor alpha (ER-alpha) signaling pathway - cell viability counter screen (AID 743074; calls by dose curve; further: nearly all actives have a fitted effect of over 45% in size)
[4] = qHTS assay to identify small molecule antagonists of the estrogen receptor alpha (ER-alpha) signaling pathway using the BG1 cell line - cell viability counter screen (AID 743081);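 further: compound given together with 17beta-estradiol as the ER stimulus; series mostly up to about 70 µM; nearly all actives have a fitted effect of over 45% in size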
[5] = target: Aromatase (Homo sapiens) (UniProt P11511); assay: qHTS assay to identify aromatase inhibitors (AID 743083); further: nearly all actives have a fitted effect of over 55% in size; further: potency means the concentration at half of the fitted maximal effect
[6] = target: Estrogen receptor (Homo sapiens) (UniProt P03372); assay: qHTS assay to identify small molecule agonists of the estrogen receptor alpha (ER-alpha) signaling pathway (AID 743075; calls by dose curve; further: potency means the concentration at half of the fitted maximal effect)
[7] = target: Estrogen receptor (Homo sapiens) (UniProt P03372); assay: qHTS assay to identify small molecule antagonists of the estrogen receptor alpha (ER-alpha) signaling pathway (AID 743069; active means well fitted curve in the direction sought with a large enough effect in the signal ratio in the repeat runs, not every such curve was filed as active; inconclusive means weak or mixed curves, or effect the other way; inactive means no such curve, though single readings can be large or run the other way; the % refers to the signal ratio)
Outline: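 Fluorescence intensity from a beta-lactamase FRET substrate served as the read-out. Cells: HEK293 with stably integrated ER-alpha-UAS-bla reporter. Agonist 17beta-estradiol was co-added with compounds; incubation 18 hr at 37C, substrate 2 hr at room temperature.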

[8] = target: Estrogen receptor (Homo sapiens) (UniProt P03372); assay: qHTS assay to identify small molecule agonists of the estrogen receptor alpha (ER-alpha) signaling pathway using the BG1 cell line (AID 743079); further: nearly all actives have a fitted effect of over 20% in size; further: potency means the concentration at half of the fitted maximal effect
[9] = qHTS assay to identify small molecule antagonists of the estrogen receptor alpha (ER-alpha) signaling pathway using the BG1 cell line (AID 743080; calls by dose curve; further: series mostly up to about 70 µM; nearly all actives have a fitted effect of over 25% in size)
Outline: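 Antagonist mode: compounds in DMSO were pinned onto BG1-Luc-4E2 cells alongside 17beta-estradiol agonist, incubated 21.5 h, and ERE-driven luciferase measured with ONE-Glo. Cytotoxicity was multiplexed using CellTiter-Fluor fluorescence.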

Measured: Potency

Aromatase (Homo sapiens), sequence (P11511 whole entry, looked up): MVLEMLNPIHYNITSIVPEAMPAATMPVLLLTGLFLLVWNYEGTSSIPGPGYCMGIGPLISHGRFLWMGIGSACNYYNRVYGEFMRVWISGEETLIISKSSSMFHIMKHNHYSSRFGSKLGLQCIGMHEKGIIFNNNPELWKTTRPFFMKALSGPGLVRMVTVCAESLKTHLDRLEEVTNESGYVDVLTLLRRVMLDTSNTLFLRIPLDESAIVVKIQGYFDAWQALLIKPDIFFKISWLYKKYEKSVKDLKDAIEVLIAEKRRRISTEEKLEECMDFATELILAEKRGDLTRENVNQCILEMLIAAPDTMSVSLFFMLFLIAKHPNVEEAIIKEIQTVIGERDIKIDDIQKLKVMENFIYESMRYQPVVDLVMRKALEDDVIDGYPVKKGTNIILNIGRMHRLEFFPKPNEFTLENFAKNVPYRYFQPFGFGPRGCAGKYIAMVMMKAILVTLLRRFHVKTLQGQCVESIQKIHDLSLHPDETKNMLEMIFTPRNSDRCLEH
Estrogen receptor (Homo sapiens), sequence (P03372 whole entry, looked up): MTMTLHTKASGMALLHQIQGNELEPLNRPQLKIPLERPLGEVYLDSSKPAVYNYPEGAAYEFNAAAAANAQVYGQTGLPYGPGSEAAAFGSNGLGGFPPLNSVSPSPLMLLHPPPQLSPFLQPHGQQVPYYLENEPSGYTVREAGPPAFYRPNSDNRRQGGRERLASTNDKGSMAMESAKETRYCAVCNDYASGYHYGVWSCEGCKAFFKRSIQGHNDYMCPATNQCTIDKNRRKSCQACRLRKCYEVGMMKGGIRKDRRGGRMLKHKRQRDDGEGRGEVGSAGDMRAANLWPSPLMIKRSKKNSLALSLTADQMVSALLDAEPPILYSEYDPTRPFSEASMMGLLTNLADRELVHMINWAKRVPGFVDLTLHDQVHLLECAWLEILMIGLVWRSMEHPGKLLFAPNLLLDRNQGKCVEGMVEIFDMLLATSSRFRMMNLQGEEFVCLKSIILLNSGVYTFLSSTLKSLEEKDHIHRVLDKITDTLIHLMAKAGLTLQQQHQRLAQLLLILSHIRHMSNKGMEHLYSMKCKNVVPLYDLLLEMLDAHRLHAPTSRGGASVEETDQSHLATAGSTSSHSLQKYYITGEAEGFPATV

CCCCCCCC/C=C\CCCCCCCC(N)=O
inactive: [1] | [2] | [3] | [4] | [5]

CC(C)(C)c1ccc(S)cc1
not listed: [7] | [8] | [9]
inactive: all other assays above

C=CC(C)(CCC=C(C)C)OC(=O)c1ccccc1 (centres undefined)
inactive: [2] | [3] | [4]

CC(=O)O[C@H]1C[C@@H]2CC[C@@H]3[C@H](CC[C@@]4(C)[C@H]3C[C@H]([N+]3(C)CCCCC3)[C@@H]4OC(C)=O)[C@@]2(C)C[C@@H]1N1CCCCC1
active: [8] 33.5 µM
not listed: [1] | [2]
inactive: all other assays above

CC(=O)OC/C=C/c1ccccc1
inactive: [1] | [2] | [3] | [4] | [5]

Cc1cc(CC(=O)O)c(C)n1-c1ccc(Cl)cc1
inactive: [2] | [3] | [4] | [5]

CCN1CCC[C@H]1CNC(=O)c1c(OC)ccc(Br)c1OC
not listed: [1] | [2] | [9]
inactive: all other assays above

O=S(=O)(O)c1ccc(O)c2ncccc12
not listed: [1] | [4] | [9]
inactive: all other assays above

CC(=O)c1c(C)c([N+](=O)[O-])c(C(C)(C)C)c([N+](=O)[O-])c1C
inactive: [2] | [3] | [4] | [5]

CC1(C)CCC(C)(C)c2cc(NC(=O)c3ccc(C(=O)O)cc3)ccc21
inactive: [2] | [3] | [4]
active: [1] 21.1 µM

COC(Cc1ccccc1)OC
not listed: [7] | [8]
inactive: all other assays above

CC(=O)c1ccc2c(c1)[C@H](NC(=O)c1ccc(F)cc1)[C@@H](O)C(C)(C)O2
inactive: [1] | [2] | [3] | [4] | [5]

N#Cc1cc2ccccc2c2ccccc12
not listed: [7]
inactive: all other assays above

CC(C)CCCC(C)CCO (centres undefined)
not listed: [8]
inactive: all other assays above

CCOc1ccc2[nH]cc(C(=O)NCc3ccccc3)c(=O)c2n1
inactive: [2] | [7] | [3] | [6] | [4]
active: [5] 61.1 µM

O=C1[C@H](CC[C@H](O)c2ccc(F)cc2)[C@@H](c2ccc(O)cc2)N1c1ccc(F)cc1
not listed: [1]
inactive: all other assays above

CC1CCc2cc(F)cc3c(=O)c(C(=O)O)cn1c23 (centres undefined)
inactive: [1] | [2] | [3] | [4]

Oc1ccc(Sc2ccc(O)cc2)cc1
inactive: [2] | [3] | [4] | [5]
active: [1] 51 µM | [6] 18.2 µM [inconclusive] | [8] 0.51 µM

CC(Cc1cccc(C(F)(F)F)c1)NCCOC(=O)c1ccccc1 (centres undefined)
inactive: [3] | [4]
active: [5] 29.8 µM

CCCOc1ccc2nc(NC(=O)OC)[nH]c2c1
active: [1] 0.422 µM
not listed: [6] | [9]
inactive: all other assays above

CCCCCCCCCC(=O)OCC
not listed: [3] | [8]
inactive: all other assays above

C=CCCCCCC
not listed: [9]
inactive: all other assays above

O=C(CC(=O)c1ccccc1)c1ccccc1
inactive: [1] | [2] | [3] | [4] | [5]

O=C(O)/C=C/c1cnc[nH]1
inactive: [1] | [2] | [3] | [4] | [5]

CN(C)CC[C@@H](c1ccc(Br)cc1)c1ccccn1
inactive: [7] | [3] | [6] | [8] | [4]

CC(C)NCC(O)c1cc(O)cc(O)c1 (centres undefined)
inactive: [3] | [9] | [4] | [5]

COc1cc(C(C)(C)C)c(O)c(C(C)(C)C)c1
inactive: [2] | [3] | [4]

COc1ccc(C(C)=O)cc1
active: [8] 44.6 µM
not listed: [3] | [7]
inactive: all other assays above

O=[N+]([O-])c1cc[n+]([O-])cc1
inactive: [2] | [3] | [6] | [4]

O=C(O)Cn1c(C(=O)Nc2nc(-c3ccccc3Cl)cs2)cc2ccccc21
active: [1] 26.6 µM
not listed: [3] | [9]
inactive: all other assays above

CN1CCC(OC(c2ccccc2)c2ccccc2)CC1
not listed: [1] | [8] | [9]
inactive: all other assays above

Cc1ccc2c(ccc3ccccc32)c1
inactive: [3] | [6] | [4] | [5]

COc1ccc2[nH]c(S(=O)Cc3ncc(C)c(OC)c3C)nc2n1 (centres undefined)
not listed: [1] | [6] | [9]
inactive: all other assays above

CCC(C)N(C)C(=O)c1cc2ccccc2c(-c2ccccc2Cl)n1 (centres undefined)
inactive: [2] | [3] | [6] | [8] | [4]
active: [1] 35.2 µM

CCN(CC)C(C)CN1c2ccccc2Sc2ccccc21 (centres undefined)
not listed: [1] | [2]
inactive: all other assays above

CNCC[C@@H](Oc1ccccc1C)c1ccccc1
active: [1] 23.7 µM
not listed: [2]
inactive: all other assays above

CC(C)(C)c1cc(CO)cc(C(C)(C)C)c1O
active: [1] 62.3 µM
inactive: [2] | [6] | [4]

CCN(CC)CCOc1ccc2c(c1)C(=O)c1cc(OCCN(CC)CC)ccc1-2
inactive: [2] | [3] | [5]

CCCCC(CC)COCCCN (centres undefined)
not listed: [1] | [8]
inactive: all other assays above
